C diff HTS: blocks growth of Clostridium difficile | Clostridium difficile clinical isolate growth, OD600, 24 h; active compounds read low | AID 1259249 | growth activity, negative = inhibition, % at 16 µg/mL (by protocol) | 86,000 tested, 0.25% active;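 active means mean growth activity at or below -80% and every replicate also at or below -80%; inconclusive means mean at or below -80% but some replicate above -80%; inactive means mean growth activity above -80%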;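 further: 0% = DMSO wells and -100% = levofloxacin 16 µg/mL wells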
T cruzi growth-1: blocks T. cruzi growth in NIH3T3 culture | T. cruzi beta-gal in NIH3T3, GalScreen luminescence, 90 h | inhibition, % at 8.34 µM | 77,000 tested, 5.9% active;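 active means mean inhibition above about 93%, with at least 55% of replicates each passing it, limit read from the data, passing the limit was not always enough; inconclusive means only one of those two conditions holds; inactive means neither condition holds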
Pf Dd2 inh: inhibitors of Plasmodium falciparum Dd2 growth. P. falciparum Dd2 growth, SYBR Green, 72 h; active compounds read low. 94,000 tested, 2.3% active. activity change, % at 10 µM. AID 1159554; in the data active means activity change below about -80%; inconclusive means no clear call, values can overlap the other calls
T cruzi growth-2: Trypanosoma cruzi proliferation inhibition | T. cruzi beta-gal in NIH3T3, GalScreen luminescence, 90 h | shares compounds with T cruzi growth-1 | 5,600 tested, 72% active | inhibition, % at 8.35 µM;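 active means mean replicate inhibition above about 95% and at least 55% of replicates individually reaching it, limit read from the data; inconclusive means only one of the two criteria is met; inactive means neither criterion is met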
T cruzi growth-3: Trypanosoma cruzi proliferation inhibition. AID 651740. T. cruzi beta-gal in NIH3T3, GalScreen luminescence, 90 h. inhibition, % at 2.09 µM. shares compounds with T cruzi growth-1. 5,600 tested, 21% active;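 active means mean inhibition above about 95%, with at least 55% of replicates also reaching it, limit read from the data; inconclusive means meets just one of the two conditions; inactive means meets neither condition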;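 further: plate controls were neutral control median for no effect and positive control median for full effect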
3T3 cytotox: cytotoxicity in mouse NIH/3T3 fibroblasts; shares compounds with T cruzi growth-1; NIH/3T3 viability, CellTiter-Glo ATP luminescence, 90 h; cytotoxicity (signal decrease), % at 8.35 µM; 5,600 tested, 14% active;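 active means mean signal decrease across replicates above about 35% based on untreated-well scatter, with enough replicates individually passing, limit read from the data; inconclusive means no rule stated though some were filed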;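 further: 0% = median of neutral control wells and 100% = median of positive control wells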
NIH3T3 tox 2: kills mouse NIH/3T3 fibroblasts; shares compounds with T cruzi growth-1; NIH/3T3 viability, CellTiter-Glo ATP luminescence, 90 h; inhibition, % at 24.9 µM; 5,600 tested, 56% active; AID 651744;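 active means mean loss of cell viability signal at or above a set limit, and enough replicates individually reaching it; inconclusive means meets only the mean limit or only the replicate share; inactive means meets neither condition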;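 further: 0% = median of neutral control wells and 100% = median of positive control wells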
* = called active by the depositor; ? = inconclusive; . = not tested or not shown; ! = not active in a repeat. An excerpt weighted towards active compounds, which were near 6.7% of everything screened.

SMILES	C diff HTS	T cruzi growth-1	Pf Dd2 inh	T cruzi growth-2	T cruzi growth-3	3T3 cytotox	NIH3T3 tox 2
CCCNC(=O)N(C)C[C@H]1Oc2ncc(/C=C/c3ccccc3)cc2C(=O)N([C@H](C)CO)C[C@@H]1C	2	93	-47	.	.	.	.
Cc1noc(C)c1NC(=O)Nc1ccc2c(c1)C(=O)N([C@@H](C)CO)C[C@@H](C)[C@H](CN(C)Cc1ccc(C(F)(F)F)cc1)OCCCC[C@H](C)O2	11	85	-44	.	.	.	.
C[C@@H]1CN([C@@H](C)CO)C(=O)c2cc(NC(=O)C3CCCCC3)ccc2O[C@H]1CN(C)Cc1ccc(-c2ccccc2)cc1	.	110*	-40	102*	100*	16	7
Cc1noc(C)c1NC(=O)Nc1ccc2c(c1)C(=O)N([C@@H](C)CO)C[C@@H](C)[C@H](CN(C)C(=O)Nc1ccc(F)cc1)OCCCC[C@H](C)O2	-2	-3	6	.	.	.	.
C[C@H](CO)N1C[C@H](C)[C@@H](CN(C)C(=O)C2CCC2)Oc2cc(-c3ccccc3)ccc2S1(=O)=O	.	70	6	.	.	.	.
C[C@@H]1CN([C@H](C)CO)C(=O)Cc2cc(NC(=O)CCCCCC(=O)Nc3ccccc3N)ccc2O[C@H]1CN(C)C(=O)Nc1ccc(C(F)(F)F)cc1	-8	27	-31	.	.	.	.
COc1ccc(CN(C)C[C@@H]2OCCCC[C@@H](C)Oc3ccc(NS(=O)(=O)c4ccccc4)cc3C(=O)N([C@H](C)CO)C[C@H]2C)cc1	2	11	-51	.	.	.	.
COc1ccc2c3c([nH]c2c1)[C@@H](CO)N(C(C)=O)CC31CCN(Cc2cc(-c3ccccc3)on2)CC1	-3	.	-67	.	.	.	.
O=C(NC1CCCC1)N1CCCCN2[C@@H](CO)[C@@H](c3ccc(-c4ccccc4)cc3)[C@@H]2C1	32	?	-15	98*	57	13	103*
CCCNC(=O)N1[C@H](C#N)[C@H](c2ccc(-c3cccc(OC)c3)cc2)[C@@H]1CO	14	99*	?	90	112*	-28	40*
N#C[C@H]1[C@H](c2ccc(-c3ccccc3)cc2)[C@H](CO)N1C(=O)Cc1ccncc1	4	102*	-80	110*	40	-4	?
Cc1noc(C)c1NC(=O)N(C)C[C@H]1Oc2ccc(N(C)C)cc2C(=O)N([C@H](C)CO)C[C@@H]1C	7	73	-76	.	.	.	.
CO[C@H]1CN(C)C(=O)c2ccc(NC(C)=O)cc2OC[C@H](C)N(Cc2cc(F)ccc2F)C[C@@H]1C	-3	6	-18	.	.	.	.
C[C@@H]1CN([C@@H](C)CO)S(=O)(=O)c2ccc(C#CCN(C)C)cc2O[C@H]1CN(C)Cc1ccccc1	-3	109*	-54	105*	98*	32	104*
CN1C(=O)c2cc(NS(=O)(=O)c3cccc(F)c3)ccc2OC[C@@H]2O[C@@H](CC(=O)NCCN3CCCCC3)CC[C@@H]21	-11	0	-2	.	.	.	.
C[C@H]1CN([C@@H](C)CO)C(=O)c2cccc(N(C)C)c2O[C@H]1CN(C)S(=O)(=O)c1ccc(F)cc1	12	.	13	.	.	.	.
C[C@@H]1CN([C@H](C)CO)C(=O)c2cc(C3=CCCCC3)cnc2O[C@H]1CN(C)Cc1cccc(F)c1	6	89	-24	.	.	.	.
C[C@@H]1CCCCO[C@@H](CN(C)C(=O)Nc2ccccc2)[C@@H](C)CN([C@@H](C)CO)C(=O)c2cc(NC(=O)Cc3ccccc3)ccc2O1	.	36	-34	.	.	.	.
C[C@H](NC(=O)[C@H]1[C@H](CO)[C@H]2Cn3c(cccc3=O)[C@@H]1N2Cc1ccncc1)c1ccccc1	-4	21	4	.	.	.	.
COc1ccc(CN(C)C[C@@H]2OCCCC[C@@H](C)Oc3ccc(NC(=O)Nc4ccc5c(c4)OCO5)cc3C(=O)N([C@H](C)CO)C[C@@H]2C)cc1	.	102*	38	111*	11	11	23
C[C@@H]1CCCCO[C@@H](CN(C)CC2CC2)[C@H](C)CN([C@@H](C)CO)C(=O)c2cc(NC(=O)c3ccccc3)ccc2O1	-9	.	-6	.	.	.	.
